These results are taken from PubChem BioAssay (Tox21).

The structures appear in SMILES notation. Inconclusive results are not listed. A number with no mark means an inactive call. Calls of active or inactive are those of the source. Calls come from the whole dose curve; as a rule, active = well fitted cell-killing curve with a large enough effect in the repeat runs; inconclusive = weak or mixed curves, or effect the other way; inactive = no such curve, though single readings can be large or run the other way.
% is set by controls: 0 for no effect and ±100 for the full control effect.

A short description of the assay: qHTS assay to identify small molecule agonists of the RXR signaling pathway - cell viability counter screen (AID 1159529).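 Note: HEK 293T cells carrying an RXR-alpha UAS beta-lactamase reporter; nearly all actives have a fitted effect of over 50% in size.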 As to conditions: RXR-alpha-bla HEK293T viability, CellTiter-Glo, 16 h; series mostly up to 76.8 µM. An outline of the steps: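 In this parallel viability measure, GeneBLAzer RXR-alpha HEK 293T cells (2% charcoal-stripped FBS) were given a 5 hr preincubation, treated with compounds 16 hr at 37 C, and read by CellTiter-Glo luminescence.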
(Quantitative high-throughput screening tests each substance at several concentrations.)
Take `CC(CO)c1ccccc1` (stereo not drawn): the molecule was classed as inactive.
Still for that read-out and setting: under `CCOc1cc([N+](=O)[O-])c(OCC)cc1N1CCOCC1` stands “inactive”.
In the case of `CC(=O)c1sc(C)nc1C`, the molecule was classed as inactive.
Regarding `O=S(O)(O)=S`, the activity change, negative = cytotoxicity was 0.418% [at 6.97 µM].
Turning to `CCO[Si](CCCS)(OCC)OCC`, the outcome was inactive.
`N[C@@H](COP(=O)(O)O)C(=O)O`: the activity change, negative = cytotoxicity was 11.4% [at 15.8 µM].
For `Brc1ccc(-c2ccccc2)cc1`, the result was inactive.
Still for that read-out and setting: under `CCCCC(CC)COCCO` (stereo not drawn) stands “inactive”; under `CN1C(C)(C)CCCC1(C)C`, “inactive”; under `Nc1nnc(-c2cccc(Cl)c2Cl)c(N)n1`, “inactive”.
Turning to `COc1nccnc1NS(=O)(=O)c1ccc(N)cc1`, the molecule was called inactive.
Turning to `Nc1ncnc(Nc2ccccc2)n1`, the call was inactive.
On the same count and under the same terms, the value for `CC1=CCC(C(C)C)=CC1` was “inactive”.
In the case of `CN1CCN(CC(=O)N2c3ccccc3C(=O)Nc3cccnc32)CC1`, the activity change, negative = cytotoxicity was 0.873% [at 6.97 µM].
Consider `CCCOC(=O)C(C)O` (stereo not drawn), for which the outcome was inactive.
Same read-out and setting: under `CCOCCOCCOCC` stands “inactive”; under `CC(=C(CCOC(=O)C(C)C)SSC(CCOC(=O)C(C)C)=C(C)N(C=O)Cc1cnc(C)nc1N)N(C=O)Cc1cnc(C)nc1N`, “inactive”; under `COc1ccc(-c2cc(=O)c3c(O)cc(O[C@@H]4O[C@H](CO[C@@H]5O[C@@H](C)[C@H](O)[C@@H](O)[C@H]5O)[C@@H](O)[C@H](O)[C@H]4O)cc3o2)cc1O`, “inactive”.
The same measure, in the same setting: under `Cc1c(I)c(=O)n(-c2ccccc2)n1C` stands “inactive”.
Regarding `CCCCCCCCSCC`, the molecule was called inactive.
On the same count and under the same terms, under `CCC(C=O)CC` stands “inactive”.
Still for that read-out and setting: the value for `COc1cc(NS(=O)(=O)c2ccc(N)cc2)nc(OC)n1` was “inactive”; that for `CCN(CC)CC(=O)Nc1c(C)cccc1C` was “inactive”.
